Reference: the supplement of paper PMC3334620
Whole data set: some 33,000 sequences, median “E-score (-0.5 to 0.5)” near -0.011, cut for the highest 2% near 0.28. What follows is part of a selection rich in the highest values, with near analogues and random picks from the rest.

target: T1, Gcr1 (UniProt P07261); test: PBM E-score (8-mer binding enrichment) (E-score (-0.5 to 0.5)); higher = stronger / more preferred TF binding; details: protein concentration: 100 nM; construct: GST-full length
T1 sequence: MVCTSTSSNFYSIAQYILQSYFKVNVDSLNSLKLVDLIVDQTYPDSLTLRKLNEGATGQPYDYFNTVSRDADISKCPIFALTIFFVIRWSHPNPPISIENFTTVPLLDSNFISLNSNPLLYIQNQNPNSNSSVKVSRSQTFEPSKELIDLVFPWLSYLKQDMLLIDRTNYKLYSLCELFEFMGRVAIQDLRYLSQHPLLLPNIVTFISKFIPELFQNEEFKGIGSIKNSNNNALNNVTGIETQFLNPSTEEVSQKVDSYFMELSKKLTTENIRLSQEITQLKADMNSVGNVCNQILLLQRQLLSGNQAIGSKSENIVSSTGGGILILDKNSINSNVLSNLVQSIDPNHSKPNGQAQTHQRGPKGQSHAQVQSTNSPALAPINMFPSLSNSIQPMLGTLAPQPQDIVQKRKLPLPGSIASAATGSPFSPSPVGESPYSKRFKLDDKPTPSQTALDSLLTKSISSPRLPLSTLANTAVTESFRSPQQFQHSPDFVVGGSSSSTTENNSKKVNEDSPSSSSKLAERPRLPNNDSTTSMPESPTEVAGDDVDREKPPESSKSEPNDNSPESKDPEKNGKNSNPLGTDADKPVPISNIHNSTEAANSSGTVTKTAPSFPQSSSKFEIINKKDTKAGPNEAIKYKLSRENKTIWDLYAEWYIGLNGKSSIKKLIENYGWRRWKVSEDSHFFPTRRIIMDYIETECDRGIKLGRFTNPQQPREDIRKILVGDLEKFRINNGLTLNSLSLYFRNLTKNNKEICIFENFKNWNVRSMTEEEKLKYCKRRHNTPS
Outline: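 Universal all-10-mer Agilent arrays, double-stranded by primer extension on fresh or once-stripped slides, were probed with about 100-200 nM GST-tagged yeast transcription factors made by PURExpress. Fluorescent anti-GST detected bound protein, and masliner normalised the scans. E-scores from the Universal PBM Analysis Suite were given to each ungapped eight-base word pooled with its reverse complement.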

Row | Sequence | PBM E-score
1 | CAGGAATA | 0.134
2 | AAATCGCA | -0.021
3 | AGGCCAGG | -0.25
4 | AACCGGGT | 0.0617
5 | TGAAACCA | 0.106
6 | AGGACGAG | -0.073
7 | AAGGAACG | -0.0671
8 | AATCTCGC | -0.0134
9 | ACGCATCC | 0.311
10 | TCCTGGAA | 0.162
11 | CGTGGAAG | 0.0771
12 | AAATCTGC | 0.0369
13 | AATTCCCA | -0.0967
14 | TGGGCAAA | -0.213
15 | GGCTCGCA | -0.137
16 | GCACTAAA | 0.0118
17 | CTTCAGGA | 0.268
18 | AAGTCTCG | -0.336
19 | ACGCTTCA | -0.0408
20 | ACATCGAC | -0.154
21 | CCCGAATA | 0.334
22 | ATGCAAAC | 0.115

Row | Sequence | PBM E-score
23 | AATACAAT | -0.0331
24 | ACATCCAG | 0.251
25 | GAAAGAGA | -0.038
26 | GCAGCCGC | 0.282
27 | ACAGGATG | 0.372
28 | AAGAAGGT | 0.122
29 | AGGATCCG | 0.0808
30 | ATACAGGC | 0.223
31 | ATCTTCGC | -0.0394
32 | TCTGCCCA | -0.249
33 | CAAGCCTC | -0.0336
34 | AGTGGAAG | 0.442
35 | ACGGACGC | 0.14
36 | AATACAAC | 0.0962
37 | ACATCCAC | 0.133
38 | CGGGCATC | 0.282
39 | AACAAGTG | 0.0405
40 | CGGAGCAG | 0.0182
41 | AGTTATTC | 0.0537
42 | ATCGGATA | 0.0757
43 | CATTCCAC | 0.0952
44 | GTTCTAAA | 0.0776

Row | Sequence | PBM E-score
45 | ATTCCAGA | 0.286
46 | CAGGATCC | 0.345
47 | CCTGAGAC | -0.0674
48 | ACGGATGC | 0.183
49 | CAGTGGTA | 0.115
50 | ACAGGATA | 0.177
51 | AGGAACCC | 0.414
52 | TTCCTAAA | 0.36
53 | AATGGAAC | 0.154
54 | CCCTACTA | 0.0892
55 | GACGCCCA | 0.427
56 | AATTTTTG | 0.1
57 | CTTCCTAA | 0.294
58 | ATTGGATC | 0.193
59 | AGTTCCCA | 0.22
60 | AAATTGTG | -0.0559
61 | AATGCTCT | -0.112
62 | AAGAAGAC | 0.0399
63 | AATAGTGC | -0.175
64 | CAAGCTAA | -0.177
65 | ATGGCGCG | 0.116
66 | CAGTCTAC | -0.0756

Row | Sequence | PBM E-score
67 | AGGCGTCC | 0.387
68 | ATAGGATG | 0.333
69 | AGACGCGA | 0.214
70 | ACAGTCCA | -0.304
71 | CGAGGGTC | -0.166
72 | CCTATAGC | -0.0383
73 | GATGCCGA | 0.335
74 | GCGTCTTA | 0.239
75 | CGGCACCG | 0.143
76 | GCGGTTCA | -0.231
77 | AGCAGCTC | 0.16
78 | AATTCCAC | 0.191
79 | AGCGTCCT | 0.426
80 | GCCTCTCA | -0.0769
81 | CGCTTCCA | 0.351
82 | CAATTGGG | -0.0107
83 | AGCAGCAG | -0.0192
84 | CGCTCGAC | -0.094
85 | ATAGGAAC | 0.319
86 | TCGTCTAA | 0.112
